From PubChem BioAssay (EPA / NIEHS)
Several values for one entry are separate records, joined by “and”; a condition that tells them apart may be missing. Equal entries are not always repeated. Some structures have more than one record in an assay (separate samples or runs), and their calls can disagree. Activity calls are given as the source filed them. Rule for the calls: active = hit-call score of the fitted dose curve at least 0.9, where 1 is the maximum; inactive = score below 0.9.

Read-out: Interleukin-8 (IL8), CXCL8 (gene 3576)
Experiment: BSK_hDFCGF_IL8: BioMAP Diversity Plus: hDFCGF Assay for Interleukin-8 (IL8) Biomarker Activity (AID 2283058)
Details: primary human foreskin fibroblasts; actives raise or lower the signal
Experimental: BSK_hDFCGF is a cell-based, multiplexed-readout assay that uses foreskin fibroblast, a human skin primary cell, with measurements taken at 24 hours after chemical dosing in a 96-well plate.BSK_hDFCGF_IL8 is an assay component measured in the BSK_hDFCGF assay. It measures IL-8 antibody related to regulation of gene expression using ELISA technology.Data from the assay component BSK_hDFCGF_IL8 was analyzed into 1 assay endpoint. This assay endpoint, BSK_hDFCGF_IL8, was analyzed with bidirectional fitting relative to DMSO as the negative control and baseline of activity. Using a type of binding reporter, gain or loss-of-signal activity can be used to understand changes in the signaling as they relate to the gene CXCL8. Furthermore, this assay endpoint can be referred to as a primary readout, because this assay has produced multiple assay endpoints where this one serves a signaling function. To generalize the intended target to other relatable targets, this assay endpoint is annotated to the cytokine intended target family, where the subfamily is interleukins.
The levels of cell surface (or secreted, indicated by the prefix "s") biomarker endpoints were measured by ELISA. Overt cytotoxicity to cells in confluent adherent cultures (all systems other than the BT system) was assessed by measuring total protein levels using sulforhodamine B (SRB) staining in parallel cultures at the time of biomarker measurements, indicated as SRB endpoints. For proliferation assays for adherent cell types, individual cell types are cultured at sub-confluence and relative cell numbers quantified by SRB staining at time points optimized for each system (48 h: 3C and CASM3C systems; 72 h: BT and HDF3CGF systems; 96 h: SAg system). SRB was performed by staining cells with 0.1% SRB after fixation with 10% TCA and reading wells at 560 nm.Viability and proliferation of PBMC (T cells) was quantified by Alamar Blue reduction for the SAg and BT systems. For PBMC viability (referred to as PBMC Cytotoxicity within the assay endpoint names), cells were plated (75,000/well in a 96-well plate) and then chemical samples added for 1 h before addition of activators, SEB and TSST-1 (20 ng/mL final concentration each). Cells were incubated for 90 h. Then, Alamar Blue (20 uL/well) (Invitrogen, Cat DAL1100) was added for 6 h, and the plates were read with a fluorescence microplate reader at 546/580 nm (excitation/emission). For PBMC proliferation, cells were plated and activated as above but incubated for only 16 h prior to addition of Alamar Blue. Plates were read after 6 h.

SMILES | outcome | AC50
CC(C)(C)c1cc(CCC(=O)NCCCCCCNC(=O)CCc2cc(C(C)(C)C)c(O)c(C(C)(C)C)c2)cc(C(C)(C)C)c1O | inactive | 
CCN(CC)c1ccc(C=O)cc1 | inactive | 
O=C(O)CCC(F)(F)C(F)(F)C(F)(F)F | inactive | 
Nc1cc([N+](=O)[O-])cc(Cl)c1O | inactive | 
OCC(F)(F)C(F)(F)C(F)(F)CO | inactive | 
O=C=NCc1cccc(CN=C=O)c1 | inactive | 
O=S(=O)(OCC(F)(F)F)C(F)(F)C(F)(F)C(F)(F)C(F)(F)F | inactive | 
NCC(F)(F)C(F)(F)C(F)(F)C(F)(F)C(F)(F)C(F)(F)F | inactive | 
Cc1cnccn1 | inactive | 
O=C=Nc1cccc2c(N=C=O)cccc12 | inactive | 
NC(=O)C(F)(F)C(F)(F)C(F)(F)F | inactive | 
CCN(CCO)S(=O)(=O)C(F)(F)C(F)(F)C(F)(F)C(F)(F)C(F)(F)C(F)(F)C(F)(F)C(F)(F)F | inactive | 49.9 µM (active)
O=C(O)C(F)(F)C(F)(F)C(F)(F)C(=O)O | inactive | 
O=C(c1ccccc1)c1ccc(O)cc1O | inactive | 
Cc1ccc(O)c(-n2nc3ccccc3n2)c1 | inactive | 
FC(F)(F)C(F)(F)C(F)(F)C(F)(F)C(F)(F)C(F)(F)CC[Si](Cl)(Cl)Cl | inactive | 
O=C(F)C1(F)C(F)(F)C(F)(F)C(F)(F)C(F)(F)C1(F)F | inactive | 
O=S(=O)(O)CCC(F)(F)C(F)(F)C(F)(F)C(F)(F)C(F)(F)C(F)(F)C(F)(F)C(F)(F)F | inactive | 
CCN(CC)c1ccc(C=O)c(O)c1 | inactive | 

SMILES | outcome | AC50
NC(=O)C(F)(F)C(F)(F)C(F)(F)C(F)F | inactive | 
CC(C)CCCC(C)CCO (stereo not given) | inactive | 
Cc1ccc(S(=O)(=O)C(I)I)cc1 |  | 3.51 µM (active)
Cc1cc(C)c(O)c(C(C)(C)C)c1 | inactive | 
O=C(O)CCC(F)(F)C(F)(F)C(F)(F)C(F)(F)C(F)(F)C(F)(F)C(F)(F)F | inactive | 
O=C(O)C(F)(F)C(F)(F)C(F)(F)OC(F)(C(F)(F)F)C(F)(F)F | inactive | 
FC(F)(F)C(F)(F)C(F)(F)C(F)(F)C(F)(F)C(F)(F)C(F)(F)CCI | inactive | 
O=C(Cl)C(F)(F)C(F)(F)C(F)(F)C(F)(F)C(F)(F)C(F)(F)C(F)(F)F | inactive | 
NC(=O)C(F)(F)C(F)(F)C(F)(F)C(F)(F)C(F)(F)C(F)(F)C(F)(F)F | inactive | 
O=S(=O)(O)CCC(F)(F)C(F)(F)C(F)(F)C(F)(F)F | inactive | 
CCN=C1C=CC(=C(c2ccc(N(CC)CC)cc2)c2ccc(N(CC)CC)cc2)c2ccccc21 |  | 2.89 µM (active) and 2.29 µM (active)
C=C(C)C(=O)OCC(F)(F)C(F)(F)C(F)(F)C(F)F | inactive | 
O=C1C=CC(=O)N1c1ccc(Cc2ccc(N3C(=O)C=CC3=O)cc2)cc1 | inactive | 
OCCCC(F)(F)C(F)(F)C(F)(F)C(F)(F)C(F)(F)C(F)(F)C(F)(F)C(F)(F)F |  | 15.9 µM (active) and 12 µM (active)
CNS(=O)(=O)C(F)(F)C(F)(F)C(F)(F)C(F)(F)C(F)(F)C(F)(F)C(F)(F)C(F)(F)F | inactive | 
C[Si](Cl)(Cl)CCC(F)(F)C(F)(F)C(F)(F)C(F)(F)C(F)(F)C(F)(F)F | inactive | 
CO[Si](C)(CCC(F)(F)C(F)(F)C(F)(F)C(F)(F)C(F)(F)C(F)(F)F)OC | inactive | 
OCC(F)(F)C(F)(F)C(F)(F)C(F)(F)C(F)(F)C(F)(F)C(F)(F)C(F)(F)CO | inactive | 48 µM (active)
COC(F)(C(F)F)C(F)(F)F (stereo not given) | inactive | 
